Laboratory results reported in the supplement of paper PMC5641865, “A screen for kinase inhibitors identifies antimicrobial imidazopyridine aminofurazans as specific inhibitors of the Listeria monocytogenes PASTA kinase PrkA” (The Journal of Biological Chemistry, 2017).
Several values for one entry are separate records, joined by “and”; a condition that tells them apart may be missing. Equal values may be shown once. ± gives the standard deviation of the averaged measurements.

What follows are compounds tested on Listeria monocytogenes 10403S (assay: growth inhibition relative to ceftriaxone-alone control; higher = stronger potentiation of ceftriaxone growth inhibition). Conditions: 10 µM; ceftriaxone 1 ug/ml; 12 h.
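Also: End-point A600 read in BHI broth at 37 °C with 2% DMSO, inhibition computed as (1 − OD with compound plus ceftriaxone ÷ OD with ceftriaxone only) × 100.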

How did the growth inhibition turn out when CS(=O)(=O)CCN(CC#N)Cc1ccc(-c2ccc3ncnc(Nc4ccc(OCc5cccc(F)c5)c(Cl)c4)c3c2)o1 was run?
Its growth inhibition is 1.01 ± 5.1%.

Which growth inhibition does the source give for COc1cc2ncnc(Nc3ccc4c(cnn4Cc4ccccc4)c3)c2cc1OC here?
The growth inhibition was -12.1 ± 18%.

NS(=O)(=O)c1cccc(-c2ccc3c(NC(=O)C4CC4)n[nH]c3c2)c1 was tested. Which growth inhibition did it give?
The growth inhibition was 0.81 ± 3.7%.

With c1ccc(Cc2nc3ccc(Nc4ncnc5ccccc45)cc3[nH]2)cc1 as the compound, how does the growth inhibition read?
Its growth inhibition is -14.5 ± 19%.

Which growth inhibition does the source give for NC(=O)c1ccc(-c2nc(-c3ccccn3)c(-c3ccc4c(c3)OCO4)[nH]2)cc1 here?
The growth inhibition was -0.443% and 16.4%.

CN(C)C(=O)O[C@H]1CN[C@H](C#Cc2cc3ncnc(Nc4ccc(OCc5cccc(F)c5)c(Cl)c4)c3s2)C1 was tested. Which growth inhibition did it give?
The growth inhibition was -7.88 ± 10%.

How did the growth inhibition turn out when O=C1NC(=O)C(=Cc2ccc(-c3ccc(F)cc3)o2)S1 (stereo in doubt) was run?
Its growth inhibition is 31.8 ± 28%.

For Cc1[nH]c(/C=C2\C(=O)Nc3ccccc32)c(C)c1CCC(=O)O, which growth inhibition is on record?
Its growth inhibition is 98.7 ± 2.4%.

Which growth inhibition does the source give for O=C(Nc1n[nH]c2cc(-c3cc(F)ccc3F)ccc12)C1CC1 here?
Its growth inhibition is -0.453 ± 13%.

O=C(NC[C@H](O)CO)c1ccncc1Nc1ccc(I)cc1F was tested. Which growth inhibition did it give?
The growth inhibition was 1.43 ± 12%.

For CCC(=O)Nc1ccc(C)c(-c2ccc(C(=O)NCC3CC3)cc2)c1, which growth inhibition is on record?
The growth inhibition was -2.46 ± 1.9%.

With COC(=O)c1sc(-n2cnc3cc(OC)c(OC)cc32)cc1OCc1ccccc1C(F)(F)F as the compound, how does the growth inhibition read?
Its growth inhibition is 0.599 ± 0.69%.

With CC(C)(O)CC(=O)NCCn1ccc2ncnc(Nc3ccc(Oc4cccc(C(F)(F)F)c4)c(Cl)c3)c21 as the compound, how does the growth inhibition read?
Its growth inhibition is 98.62 ± 0.75%.

Which growth inhibition does the source give for CS(=O)(=O)CCNCc1cc(-c2cc3c(Nc4ccc(OCc5cccc(F)c5)c(Cl)c4)ncnc3s2)cs1 here?
Its growth inhibition is -10.8 ± 13%.

For NC(=O)c1ccc(Oc2nccc(-c3c(-c4ccc(F)cc4)ncn3C3CCNCC3)n2)cc1, which growth inhibition is on record?
The growth inhibition was -2.66 ± 0.33%.

How did the growth inhibition turn out when CCCN1CCC=C(c2ccc(Nc3nc(Nc4ccccc4C(N)=O)c4cc[nH]c4n3)c(C)c2)C1 was run?
Its growth inhibition is -7.58 ± 1.9%.

How did the growth inhibition turn out when Cc1ccc(C(=O)Nc2ccc(CN3CCN(C)CC3)c(C(F)(F)F)c2)cc1C#Cc1cnc2cccnn12 was run?
Its growth inhibition is 94.4 ± 3.5%.

How did the growth inhibition turn out when c1ccc(-c2n[nH]cc2-c2ccnc(-c3ccc(OCCN4CCOCC4)cc3)c2)nc1 was run?
Its growth inhibition is -1.77 ± 9.5%.

COc1cccc(-n2ncc3c(N/N=C/c4ccc(F)cc4)ncnc32)c1 was tested. Which growth inhibition did it give?
Its growth inhibition is -3.41 ± 1%.

For NC(=O)c1sc(-n2cnc3ccc(C(F)(F)F)cc32)cc1OCc1ccccc1Br, which growth inhibition is on record?
The growth inhibition was -2.79 ± 1.9%.

For O=C(Nc1n[nH]c2nc(-c3ccco3)c(Br)cc12)C1CC1, which growth inhibition is on record?
Its growth inhibition is -3.36 ± 3.1%.

How did the growth inhibition turn out when CN1CCC(C(=O)Nc2n[nH]c3nnc(-c4ccccc4)cc23)CC1 was run?
Its growth inhibition is 17.5 ± 11%.

How did the growth inhibition turn out when Clc1ccc(CNc2nccc(-c3cnn4ncccc34)n2)cc1 was run?
Its growth inhibition is -1.66 ± 1.6%.

For CCn1c(-c2nonc2N)nc2c(C#CC(C)(C)O)nc(OCCNC)cc21, which growth inhibition is on record?
Its growth inhibition is 41.3 ± 18%.

How did the growth inhibition turn out when COc1cccc(-n2ncc3c(N/N=C/c4ccncc4)ncnc32)c1 was run?
The growth inhibition was -5.6 ± 4.6%.

For CC(C)(C)Cn1c(N)nc2ccc(-c3[nH]c(C(C)(C)C)nc3-c3ccc(F)cc3)nc21, which growth inhibition is on record?
Its growth inhibition is 97.5 ± 1.3%.

How did the growth inhibition turn out when Cc1nnc(-c2ccc(C)c(-c3ccc(C(=O)NCc4ccc(Cl)cc4)cc3)c2)o1 was run?
Its growth inhibition is -4.74 ± 3.3%.

Which growth inhibition does the source give for C[C@@H](Oc1cc(-n2cnc3ccc(OC[C@@H](O)CO)cc32)sc1C(N)=O)c1ccccc1Cl here?
Its growth inhibition is -3.67 ± 1.5%.

How did the growth inhibition turn out when CN(c1ccc(NC(=O)Nc2c(Cl)cccc2Cl)cc1)c1ccnc(Nc2cccc(CS(C)(=O)=O)c2)n1 was run?
Its growth inhibition is -2.91 ± 0.88%.

Which growth inhibition does the source give for NS(=O)(=O)c1ccc(N/N=C2\C(=O)Nc3ccc(Cl)cc32)cc1 here?
The growth inhibition was -12.5 ± 11%.

For CS(=O)(=O)N1CCN(Cc2cc3nc(-c4cccc5[nH]ncc45)nc(N4CCOCC4)c3s2)CC1, which growth inhibition is on record?
Its growth inhibition is 25.2 ± 21%.

How did the growth inhibition turn out when CN1CCN(c2ccc3nc(-c4c(N)c5c(F)cccc5[nH]c4=O)[nH]c3c2)CC1 [Dovitinib Dilactic Acid (TKI258 Dilactic Acid)] was run?
Its growth inhibition is 33.4 ± 20%.

COc1ncc(-c2ccc3nccc(-c4ccnnc4)c3c2)cc1NS(=O)(=O)c1ccc(F)cc1F was tested. Which growth inhibition did it give?
Its growth inhibition is 12.8 ± 7.8%.

CO[C@H]1C[C@@H]2CC[C@@H](C)[C@@](O)(O2)C(=O)C(=O)N2CCCC[C@H]2C(=O)O[C@H]([C@H](C)C[C@@H]2CC[C@@H](OP(C)(C)=O)[C@H](OC)C2)CC(=O)[C@H](C)/C=C(\C)[C@@H](O)[C@@H](OC)C(=O)[C@H](C)C[C@H](C)/C=C/C=C/C=C/1C [Deforolimus (Ridaforolimus)] was tested. Which growth inhibition did it give?
The growth inhibition was 39.2 ± 14%.

CC(C)CC(=O)Nc1n[nH]c2c1CN(C(=O)C1CCN(C)CC1)C2(C)C was tested. Which growth inhibition did it give?
Its growth inhibition is -44.3 ± 75%.

With CS(=O)(=O)CCNCc1ccc(-c2ccc3ncnc(Nc4ccc(OCc5ccccc5)c(Cl)c4)c3c2)o1 as the compound, how does the growth inhibition read?
The growth inhibition was -9.81 ± 12%.

CN(C)c1ccc(-c2nc3ncc(Cl)c(N4CCN(CC(=O)Nc5nccs5)CC4)c3[nH]2)cc1 was tested. Which growth inhibition did it give?
Its growth inhibition is 15.3 ± 0.56%.

For CNC(=O)c1sc(-n2cnc3cc(OC)c(OC)cc32)cc1OCc1ccccc1C(F)(F)F, which growth inhibition is on record?
Its growth inhibition is -11 ± 18%.
